Measured values as given in ChEMBL document CHEMBL3988442, “University of Dundee, Small-Polar-MMV Screening Library” (2021).

How the values were obtained:
[1] = target: T1, Aspartate--tRNA(Asp/Asn) ligase (Mycobacterium tuberculosis (strain ATCC 25618 / H37Rv)) (UniProt P9WFW3); assay: Assay for Asp RNA synthetase-1 from Mycobacterium tuberculosis; format: functional; design: scale not given: direction of the effect not stated beside the values; conditions: 30 µM; note: in the data most compounds retested in dose-response had high values
T1 sequence (whole entry): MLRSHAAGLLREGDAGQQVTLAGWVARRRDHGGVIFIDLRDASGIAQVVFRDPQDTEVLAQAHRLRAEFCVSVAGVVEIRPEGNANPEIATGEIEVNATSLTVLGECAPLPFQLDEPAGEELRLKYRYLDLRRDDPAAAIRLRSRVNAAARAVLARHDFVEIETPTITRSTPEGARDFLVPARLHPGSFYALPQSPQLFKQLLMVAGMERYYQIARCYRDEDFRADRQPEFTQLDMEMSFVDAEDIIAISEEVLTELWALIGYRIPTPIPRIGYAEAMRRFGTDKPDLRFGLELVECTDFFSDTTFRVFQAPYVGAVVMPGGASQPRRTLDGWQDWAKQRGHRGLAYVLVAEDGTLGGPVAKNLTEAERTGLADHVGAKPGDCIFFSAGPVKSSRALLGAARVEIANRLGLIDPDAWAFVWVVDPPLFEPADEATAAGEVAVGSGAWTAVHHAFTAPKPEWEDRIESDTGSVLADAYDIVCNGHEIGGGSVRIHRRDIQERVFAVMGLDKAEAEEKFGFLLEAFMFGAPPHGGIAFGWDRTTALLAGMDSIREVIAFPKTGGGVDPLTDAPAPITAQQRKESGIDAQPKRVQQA

[2] = target: Shiga toxin 2 (Escherichia coli O157:H7) (UniProt P09385+P09386); assay: E. coli 0.157:H7 Shiga Toxin SOP - stx2 screening assay; format: functional; design: scale not given: direction of the effect not stated beside the values; conditions: 30 µM

Compound | Percent Effect [1] [%] | Percent Effect [2] [%]
CCC1=N[C@@]2(CC[C@@H]3CN(C(=O)NCc4ccccc4)C[C@@H]32)C(=O)N1 | 1.75 | 5.39
COc1ccc(OCCCNC(=O)NCc2csc(C)n2)cc1 | -1.75 | -17
COCCN1CCN(CCS(=O)(=O)C(F)(F)F)CC1C (stereo not drawn) | -2.33 | 96.7
CN1CCN(Cc2nnc(C3CCN(CC4CC4)CC3)n2C)CC1 | -0.891 | 2.65
CNS(=O)(=O)c1ccc(CNC(=O)NCC2CCOC2)cc1 (stereo not drawn) | -4.9 | 25.4
Cc1noc(CN2CCOC(CN(C)C)C2)n1 (stereo not drawn) | -7.81 | -10.9
Cc1cc(C(=O)NCC2COCc3c(C)nnn3C2)no1 (stereo not drawn) | 2.38 | -17.1
COc1cc(C2CC(=O)Oc3cc(C)[nH]c(=O)c32)ccc1OC(F)F (stereo not drawn) | -4.59 | -43.6
CCNC(=O)N1CCC2(C1)c1ccccc1S(=O)(=O)N2CCC(C)C (stereo not drawn) | -0.553 | -1.22
COc1nn(C)cc1C(=O)N1CCC(c2nnc(C3CC3)o2)CC1 | -1.47 | -8.92
O=C(NCCc1cccnc1)N1CCCC1c1ccsc1 (stereo not drawn) | -2.72 | 1.93
Cn1ccnc1CN1CCN(Cc2cc(C#N)ccc2F)CC1 | -5.71 | 17.6
COCCN1CCN(Cc2ccc(F)c(C)c2)[C@H]2CS(=O)(=O)C[C@H]21 | -3.12 | -5.44
COC(=O)c1cccc(NC(=O)CCn2nc(-c3cccs3)oc2=O)c1 | 1.89 | 18.1
O=c1ccc2c(n1CCN1CCCC1)CCN(Cc1ccoc1)CC2 | -2.69 | -1.66
COCC1CN(C(=O)c2cccn2C)Cc2ncnn2C1 (stereo not drawn) | 12.6 | -34.6
Cc1ccc(-c2nc(CN3CCn4c(nnc4C4CC4)C3)cs2)o1 | -4.03 | -88.7
CN(C(=O)Cn1nc(-c2ccc(F)cc2)ccc1=O)C1CCS(=O)(=O)C1 (stereo not drawn) | 3.06 | 1.8
Cn1c(Cn2cccn2)nnc1C1CCCN(c2ccncc2)C1 (stereo not drawn) | 1.37 | -3.13
